For some assays here: Entries with a potency or affinity are not part of this list.
Columns and labels:
Parameters in all cases: scale not given: direction of the effect not stated beside the values
[1] = biological target: Protein translocase subunit SecA (Escherichia coli (strain K12)) (UniProt P10408); experiment: Assay to Identify E. coli SecA ATPase Inhibitors; format: functional; settings: 30 µM
[2] = biological target: T1, Ubiquitin-activating enzyme e1, putative (Leishmania donovani (strain BPK282A1)) (UniProt E9BSI1); experiment: Leishmania donovani Ubiquitin Activating Enzyme (LdE1); format: functional; settings: 30 µM
T1 sequence (whole entry): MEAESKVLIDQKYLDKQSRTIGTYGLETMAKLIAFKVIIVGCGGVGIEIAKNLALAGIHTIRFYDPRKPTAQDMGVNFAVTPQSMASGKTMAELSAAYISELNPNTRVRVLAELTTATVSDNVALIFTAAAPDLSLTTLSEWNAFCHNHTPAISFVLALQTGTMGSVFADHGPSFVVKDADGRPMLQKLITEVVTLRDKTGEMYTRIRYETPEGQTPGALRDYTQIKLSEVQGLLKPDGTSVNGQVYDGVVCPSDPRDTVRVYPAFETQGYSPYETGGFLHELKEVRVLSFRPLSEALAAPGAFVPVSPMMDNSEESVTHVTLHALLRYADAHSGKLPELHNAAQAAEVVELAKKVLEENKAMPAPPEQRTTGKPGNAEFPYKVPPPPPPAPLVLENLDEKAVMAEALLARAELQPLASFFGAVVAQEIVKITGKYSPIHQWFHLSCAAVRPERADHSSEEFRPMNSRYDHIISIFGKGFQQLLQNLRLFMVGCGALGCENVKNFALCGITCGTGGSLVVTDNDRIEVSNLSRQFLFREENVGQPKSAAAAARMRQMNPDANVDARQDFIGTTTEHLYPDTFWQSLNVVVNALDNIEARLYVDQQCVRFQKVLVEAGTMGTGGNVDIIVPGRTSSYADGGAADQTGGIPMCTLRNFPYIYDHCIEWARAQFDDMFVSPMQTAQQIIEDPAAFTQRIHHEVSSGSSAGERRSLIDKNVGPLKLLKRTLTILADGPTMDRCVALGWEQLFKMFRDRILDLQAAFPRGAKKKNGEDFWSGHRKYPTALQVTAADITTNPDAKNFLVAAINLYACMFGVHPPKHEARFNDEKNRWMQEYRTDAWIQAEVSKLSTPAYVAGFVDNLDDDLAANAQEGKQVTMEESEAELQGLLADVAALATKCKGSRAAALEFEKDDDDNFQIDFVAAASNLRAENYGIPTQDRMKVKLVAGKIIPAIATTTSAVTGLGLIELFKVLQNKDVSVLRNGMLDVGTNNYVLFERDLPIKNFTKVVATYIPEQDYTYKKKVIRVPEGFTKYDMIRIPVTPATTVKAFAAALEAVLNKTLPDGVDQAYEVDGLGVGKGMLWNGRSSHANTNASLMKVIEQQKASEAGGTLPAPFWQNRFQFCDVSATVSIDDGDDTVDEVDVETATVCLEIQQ

[3] = biological target: AMP-activated protein kinase, AMPK (Homo sapiens) (UniProt P54646+O43741+P54619+Q9UGJ0+Q9Y478+Q13131+Q9UGI9); experiment: AMP-dependent Kinase enzyme assay. An in vitro enzyme assay that detects ADP turnover that is directly proportional to AMPK activity. This uses naive AMPK that is activated during the assay with MK-8722; format: functional; settings: 30 µM
[4] = biological target: Sialic acid-binding Ig-like lectin 9 (Homo sapiens) (UniProt Q9Y336); experiment: Hs-Siglec9 ALPHAscreen SOP 20170721; settings: 10 µM
Chain of Sialic acid-binding Ig-like lectin 9 (Homo sapiens) (Q9Y336 whole entry): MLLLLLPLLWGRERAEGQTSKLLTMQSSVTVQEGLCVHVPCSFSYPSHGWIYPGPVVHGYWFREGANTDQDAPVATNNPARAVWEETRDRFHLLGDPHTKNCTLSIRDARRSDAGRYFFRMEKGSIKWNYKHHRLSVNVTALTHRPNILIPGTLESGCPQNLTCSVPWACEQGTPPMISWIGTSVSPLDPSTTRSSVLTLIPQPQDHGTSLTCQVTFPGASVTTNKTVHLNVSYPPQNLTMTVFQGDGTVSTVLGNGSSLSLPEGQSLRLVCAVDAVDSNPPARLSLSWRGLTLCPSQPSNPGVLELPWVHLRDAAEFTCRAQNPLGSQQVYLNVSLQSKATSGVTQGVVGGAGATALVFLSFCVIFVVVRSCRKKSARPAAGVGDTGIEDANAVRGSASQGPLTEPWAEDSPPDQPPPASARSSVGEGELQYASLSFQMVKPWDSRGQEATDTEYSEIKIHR

[5] = system: Trypanosoma cruzi; experiment: Trypanosoma cruzi phosphomannomutase and mannose-1-phosphate guanylyltransferase assay; format: functional; settings: 10 µM
[6] = biological target: T2, Arginase-2, mitochondrial (Homo sapiens) (UniProt P78540); experiment: in vitro enzyme assay to detect the production of urea directly proportional to the activity of Arginase II; format: functional; settings: 33.3 µM; note: in the data most compounds retested in dose-response had high values
T2 sequence (whole entry): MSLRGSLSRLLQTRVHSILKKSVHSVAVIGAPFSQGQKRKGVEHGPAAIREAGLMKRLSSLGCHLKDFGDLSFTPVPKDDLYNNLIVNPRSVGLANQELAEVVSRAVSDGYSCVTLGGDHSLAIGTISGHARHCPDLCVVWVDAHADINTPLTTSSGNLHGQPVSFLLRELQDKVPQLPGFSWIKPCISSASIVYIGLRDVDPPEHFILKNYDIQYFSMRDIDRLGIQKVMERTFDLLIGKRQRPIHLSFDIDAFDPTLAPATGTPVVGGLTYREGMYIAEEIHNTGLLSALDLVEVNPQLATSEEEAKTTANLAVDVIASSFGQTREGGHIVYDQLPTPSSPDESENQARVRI

[7] = biological target: T3, Proteasome subunit beta (Trypanosoma cruzi) (UniProt O96673); experiment: Trypanosoma cruzi proteasome chymotrypsin-like activity (TcProtChymo) assay.; note: in the data most compounds retested in dose-response had high values; format: functional; settings: 9.37 µM
T3 sequence (whole entry): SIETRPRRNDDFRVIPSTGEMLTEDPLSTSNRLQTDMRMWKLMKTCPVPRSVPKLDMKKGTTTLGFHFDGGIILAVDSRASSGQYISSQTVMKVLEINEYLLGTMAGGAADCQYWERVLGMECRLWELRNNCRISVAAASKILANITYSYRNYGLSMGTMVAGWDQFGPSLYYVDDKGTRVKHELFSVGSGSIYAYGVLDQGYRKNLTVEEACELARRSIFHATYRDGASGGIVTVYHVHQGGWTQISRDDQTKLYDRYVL

[8] = species: Homo sapiens; experiment: To identify inhibition of the IFN signalling (Jak-Stat) pathway via expression of an eGFP reporter gene under the control of an IFN-stimulated response element (ISRE) containing MxA promoter.; format: functional; settings: 30 µM
[9] = biological target: T4, Tyrosyl-tRNA synthetase, putative (Trypanosoma cruzi (strain CL Brener)) (UniProt Q4DSP6); experiment: Trypanosoma cruzi tyrosyl tRNA synthetase (TcYRS) _High Tyrosine SOP; format: functional; settings: 30 µM; note: in the data most compounds retested in dose-response had high values
T4 sequence (whole entry): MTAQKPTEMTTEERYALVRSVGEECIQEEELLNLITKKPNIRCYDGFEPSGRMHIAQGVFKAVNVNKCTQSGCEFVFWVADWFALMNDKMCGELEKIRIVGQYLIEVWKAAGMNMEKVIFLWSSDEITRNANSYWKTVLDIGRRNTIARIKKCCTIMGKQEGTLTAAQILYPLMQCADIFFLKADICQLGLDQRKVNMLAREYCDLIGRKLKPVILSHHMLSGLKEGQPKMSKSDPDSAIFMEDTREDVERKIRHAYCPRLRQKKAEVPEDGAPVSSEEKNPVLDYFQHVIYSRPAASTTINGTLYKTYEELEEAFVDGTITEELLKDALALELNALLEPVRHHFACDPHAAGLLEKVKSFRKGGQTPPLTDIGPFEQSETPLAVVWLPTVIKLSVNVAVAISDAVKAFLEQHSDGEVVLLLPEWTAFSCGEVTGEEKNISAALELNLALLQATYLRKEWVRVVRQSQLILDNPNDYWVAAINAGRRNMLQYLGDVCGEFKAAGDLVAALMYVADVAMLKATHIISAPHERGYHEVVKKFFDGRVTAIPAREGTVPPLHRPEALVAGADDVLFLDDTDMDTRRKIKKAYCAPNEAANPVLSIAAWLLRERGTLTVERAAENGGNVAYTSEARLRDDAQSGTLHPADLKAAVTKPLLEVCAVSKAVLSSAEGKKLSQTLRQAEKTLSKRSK

[10] = biological target: T4, Tyrosyl-tRNA synthetase, putative (Trypanosoma cruzi (strain CL Brener)); experiment: Trypanosoma cruzi tyrosyl tRNA synthetase (TcYRS) SOP; format: functional; settings: 30 µM
[11] = biological target: Chromo domain-containing protein 1 (Saccharomyces cerevisiae (strain ATCC 204508 / S288c) (Baker's yeast)) (UniProt P32657); experiment: ScCHD-1 Enzyme Inhibition Assay; format: functional; settings: 30 µM; note: in the data most compounds retested in dose-response had high values
Chain of Chromo domain-containing protein 1 (Saccharomyces cerevisiae (strain ATCC 204508 / S288c) (Baker's yeast)) (P32657 whole entry, the tested form may be a part): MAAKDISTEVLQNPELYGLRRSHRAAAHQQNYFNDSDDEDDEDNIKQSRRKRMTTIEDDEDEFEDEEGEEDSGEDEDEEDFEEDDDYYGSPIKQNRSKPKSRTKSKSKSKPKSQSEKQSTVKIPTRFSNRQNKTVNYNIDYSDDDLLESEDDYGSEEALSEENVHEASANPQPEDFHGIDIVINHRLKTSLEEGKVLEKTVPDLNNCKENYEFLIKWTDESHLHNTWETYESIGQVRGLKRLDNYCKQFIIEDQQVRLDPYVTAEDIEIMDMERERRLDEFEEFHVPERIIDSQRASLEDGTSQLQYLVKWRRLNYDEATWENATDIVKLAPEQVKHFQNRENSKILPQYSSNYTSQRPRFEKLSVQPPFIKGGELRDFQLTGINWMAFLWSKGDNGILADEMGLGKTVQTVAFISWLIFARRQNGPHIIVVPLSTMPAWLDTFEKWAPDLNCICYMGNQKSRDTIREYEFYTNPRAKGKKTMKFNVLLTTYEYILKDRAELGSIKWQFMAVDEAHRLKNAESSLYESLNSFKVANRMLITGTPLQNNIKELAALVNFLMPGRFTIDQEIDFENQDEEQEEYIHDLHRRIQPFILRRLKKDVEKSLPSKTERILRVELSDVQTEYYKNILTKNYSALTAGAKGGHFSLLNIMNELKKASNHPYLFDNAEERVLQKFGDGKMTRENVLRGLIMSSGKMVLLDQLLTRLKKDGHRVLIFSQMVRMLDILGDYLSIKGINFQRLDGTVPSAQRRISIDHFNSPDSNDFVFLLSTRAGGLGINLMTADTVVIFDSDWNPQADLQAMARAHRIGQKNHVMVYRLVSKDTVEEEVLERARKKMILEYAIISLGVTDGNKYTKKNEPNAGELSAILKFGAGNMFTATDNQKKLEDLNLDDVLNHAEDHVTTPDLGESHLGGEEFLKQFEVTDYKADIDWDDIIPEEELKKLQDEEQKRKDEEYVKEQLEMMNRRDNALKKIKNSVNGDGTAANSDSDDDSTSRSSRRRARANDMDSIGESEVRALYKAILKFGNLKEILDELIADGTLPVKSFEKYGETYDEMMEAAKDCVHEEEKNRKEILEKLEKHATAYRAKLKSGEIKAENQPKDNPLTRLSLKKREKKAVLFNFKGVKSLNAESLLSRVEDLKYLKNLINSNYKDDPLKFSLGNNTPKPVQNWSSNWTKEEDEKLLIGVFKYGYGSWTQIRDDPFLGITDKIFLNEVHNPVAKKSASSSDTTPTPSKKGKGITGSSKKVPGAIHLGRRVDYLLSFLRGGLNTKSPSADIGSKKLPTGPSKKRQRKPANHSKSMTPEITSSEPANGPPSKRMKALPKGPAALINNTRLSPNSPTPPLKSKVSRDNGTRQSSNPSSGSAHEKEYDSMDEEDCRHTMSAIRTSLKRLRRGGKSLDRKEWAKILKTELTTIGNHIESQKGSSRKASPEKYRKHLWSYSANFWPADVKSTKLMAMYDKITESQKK

Chain of Protein translocase subunit SecA (Escherichia coli (strain K12)) (P10408 whole entry): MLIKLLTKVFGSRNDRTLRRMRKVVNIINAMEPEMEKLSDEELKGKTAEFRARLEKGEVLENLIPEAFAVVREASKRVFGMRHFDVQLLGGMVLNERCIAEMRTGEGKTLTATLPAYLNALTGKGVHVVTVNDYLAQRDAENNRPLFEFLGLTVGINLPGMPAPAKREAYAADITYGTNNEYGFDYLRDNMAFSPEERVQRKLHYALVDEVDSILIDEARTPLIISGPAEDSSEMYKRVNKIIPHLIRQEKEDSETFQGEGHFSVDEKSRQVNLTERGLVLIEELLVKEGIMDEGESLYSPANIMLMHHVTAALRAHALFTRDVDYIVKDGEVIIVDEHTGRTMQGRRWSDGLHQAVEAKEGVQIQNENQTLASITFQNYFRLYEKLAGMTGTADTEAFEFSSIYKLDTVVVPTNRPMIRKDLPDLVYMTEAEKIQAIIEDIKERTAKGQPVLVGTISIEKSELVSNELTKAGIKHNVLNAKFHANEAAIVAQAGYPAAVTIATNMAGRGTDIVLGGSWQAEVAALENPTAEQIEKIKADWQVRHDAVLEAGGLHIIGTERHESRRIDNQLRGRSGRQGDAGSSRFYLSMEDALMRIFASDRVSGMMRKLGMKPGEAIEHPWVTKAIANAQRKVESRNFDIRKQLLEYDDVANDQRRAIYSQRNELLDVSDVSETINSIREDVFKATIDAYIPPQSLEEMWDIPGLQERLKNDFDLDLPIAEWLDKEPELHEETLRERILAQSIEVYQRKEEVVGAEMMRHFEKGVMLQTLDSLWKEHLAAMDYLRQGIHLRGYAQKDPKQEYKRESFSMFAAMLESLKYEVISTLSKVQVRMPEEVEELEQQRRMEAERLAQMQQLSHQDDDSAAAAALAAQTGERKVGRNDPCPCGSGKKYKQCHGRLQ

Row | SMILES | Percent Effect [1] | Percent Effect [2] | Percent Effect [3] | Percent Effect [4] | Percent Effect [5] | Percent Effect [6] | Percent Effect [7] | Percent Effect [8] | Percent Effect [9] | Percent Effect [10] | Percent Effect [11]
1 | c1coc(-c2noc(CN3CCCC(Cn4cncn4)C3)n2)c1 (stereo unspecified) | -6.64% | 7.59% | -3.53% | 4.26% | 6.14% | -3.04% | 2.05% | 3.63% | -1.48% | 11.4% | -5.56%
2 | CCc1ccc(C(=O)N2CCCC(c3noc(CC)n3)C2)o1 (stereo unspecified) | -0.983% | 2.6% | 7.44% | 4.61% | 3.04% | 0.21% | 4.12% | 3.88% | 0.952% | 7.06% | -10.5%
3 | Cc1cc(C)n(-c2cc(N3CCN(C(=O)C(C)(C)C)CC3)nc(C)n2)n1 | -2.73% | 5.33% | -1.22% | 6.39% | 2.04% | 14.1% | 3.31% | 26.8% | 0.546% | 3.7% | -5.38%
4 | CC(C)(C)c1nnc(CN2CCOC(Cn3cccn3)C2)o1 (stereo unspecified) | -3.67% | 15.2% | -3.73% | 9.59% | 5.38% | 1.9% | 5.16% | 14.4% | 5.42% | 16.5% | -5.63%
5 | CCS(=O)(=O)N1Cc2nccn2CC(COc2cccnc2)C1 (stereo unspecified) | -5.39% | 10.7% | -4.67% | 3.69% | 3.48% | -35.7% | 15.4% | 3.42% | 7.29% | 12.5% | -8.7%
6 | Cc1cn2c(n1)CCC(NC(=O)CCn1cncn1)C2 (stereo unspecified) | -8.14% | 5.26% | -6.54% | -5.36% | -3.64% | -2.88% | 10.4% | -0.843% | -1.48% | 1.24% | 7.18%
7 | COc1ccccc1CC(=O)N1CCC(NCc2cccnc2)CC1 | -3.89% | 16.2% | -2.91% | -2.63% | -9.01% | -0.924% | 7.18% | 3.6% | 3.96% | 3.66% | -3.87%
8 | Cc1cnn(CC2CCCN2CCc2nc3ccccc3c(=O)[nH]2)c1 (stereo unspecified) | -3.81% | 10.1% | -7.83% | 11.2% | 6.89% | 4.56% | -1.06% | 15.8% | 3.45% | 16.5% | -5.27%
9 | COc1cccc(CCC2CCCN(C(=O)C3=NN(C)C(=O)CC3)C2)c1 (stereo unspecified) | -0.975% | -10.8% | -2.43% | -1.4% | -3.28% | 0.952% | 3.79% | 6.9% | 3.7% | 4.88% | -1.44%
10 | Cc1ccc2c(ccn2CCC(=O)N2CCC(C(N)=O)CC2)c1 | -2.26% | 6.67% | 6.01% | 7.91% | -0.393% | -12.2% | 16.6% | -3.73% | 5.29% | 7.69% | -3.32%
11 | COc1ccc(NC(=O)c2ccc(-n3ncc(C#N)c3N)cc2)cn1 | -3.59% | 10.1% | 0.744% | 15.3% | -3.68% | -4.94% | 0.901% | 8.55% | 4.43% | 8.86% | -4.68%
12 | Cc1n[nH]c(C2CN(C(=O)Cn3ccccc3=O)CCO2)n1 (stereo unspecified) | -8.02% | 1.27% | 4.25% | 2.29% | -1.13% | 2.37% | 6.35% | 1.57% | 0% | 2.53% | -9.48%
13 | Cc1nc(C)c(CNC(=O)NC(c2nnc3n2CCC3)C(C)C)s1 (stereo unspecified) | -6.15% | 0% | -0.521% | 1.26% | -4.1% | -2.08% | 12.8% | 8.88% | 5.94% | 11% | -0.921%
14 | CCN(CC)S(=O)(=O)N1CCCC(c2cccc(C(=O)O)c2)C1 (stereo unspecified) | -3.72% | 16.2% | -6.67% | 19.8% | 6.56% | 0.952% | 10.9% | 5.56% | 6.88% | 17.1% | -5.44%
15 | CCCNC(=O)c1ccc(NC(=O)c2cccc(OCC)c2)cc1 | 1.49% | -5.41% | 0.466% | -0.164% | -1.16% | 0.952% | 7.07% | 3.02% | 0.529% | 2.44% | 2.44%
16 | CC(C(=O)NCCCn1ccnc1)n1cc(Br)cn1 (stereo unspecified) | -3.65% | 2.6% | -2.79% | 7.47% | 3.83% | -33.1% | 10.7% | -6.92% | 7.53% | 18.5% | -2%
